Results taken from PubChem BioAssay AID624125 (The Scripps Research Institute Molecular Screening Center, 2012).
Hit rate of the full screen: of about 360,000 compounds, about 2,600 (0.72%) were called active.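 The calls were made as follows: active = inhibition above its plate's cutoff, the mean inhibition of sample wells plus 3 SD (cut at about 27% in these data); inactive = the rest.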 For the sample, actives were picked, then their nearest neighbours and some compounds at random.

The compounds below were run against Muscarinic acetylcholine receptor M4 (Homo sapiens) (UniProt P08173) (assay: human M4 muscarinic receptor antagonists, primary screen, CHO cells, Fluo-8 calcium fluorescence (AID 624125;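 also: 0% = acetylcholine EC80 with DMSO and 100% = DMSO without agonist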)). Conditions: CHO-hM4 cells, ACh EC80, Fluo-8 calcium fluorescence; at 3 µM; active compounds read high.
Muscarinic acetylcholine receptor M4 (Homo sapiens), sequence (P08173 whole entry, looked up): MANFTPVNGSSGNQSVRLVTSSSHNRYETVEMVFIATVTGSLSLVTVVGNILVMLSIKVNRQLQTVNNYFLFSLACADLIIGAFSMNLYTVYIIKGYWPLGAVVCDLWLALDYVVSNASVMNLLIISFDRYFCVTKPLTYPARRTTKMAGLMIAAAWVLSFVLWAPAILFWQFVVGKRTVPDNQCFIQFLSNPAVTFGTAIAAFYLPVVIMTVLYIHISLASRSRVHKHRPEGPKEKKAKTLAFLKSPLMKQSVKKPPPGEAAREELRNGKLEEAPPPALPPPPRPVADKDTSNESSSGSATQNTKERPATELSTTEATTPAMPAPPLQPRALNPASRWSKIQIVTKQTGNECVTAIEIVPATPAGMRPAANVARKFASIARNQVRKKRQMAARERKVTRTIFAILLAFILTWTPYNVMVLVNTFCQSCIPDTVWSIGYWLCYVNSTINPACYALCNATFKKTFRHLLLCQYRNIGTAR

inhibition, active:
COc1ccc(S(=O)(=O)/N=C2\C=C(NS(=O)(=O)c3ccccc3)C(=O)c3ccccc32)cc1 27.9%
COc1cccc(/C=N/Nc2cc(C)nc(-c3ccccc3O)n2)c1O 28.3%
COc1cccc(CNc2nc(NCc3cccs3)nc3ccsc23)c1 48.6%
Cc1nc2c(OCc3ccc(Cl)cc3Cl)cccn2c1N(C)CC1CC1 38%
O=C1C(Cl)=C(Oc2ccccc2)C(=O)c2ccccc21 43.5%
CN(C(=O)CN(CCO)CC(=O)N(C)C(C)(C)Cc1ccccc1)C(C)(C)Cc1ccccc1 28.1%
COc1cccc2c1OCC(CN1CCN(C3CCCCC3)C(CCO)C1)=C2 (stereo not given) 26.6%
O=C(CN1CCN(Cc2ccccc2)CC1)NC(c1ccccc1)c1ccccc1 44.7%
Clc1cc(NC2CCCCC2)ncn1 98.6%
Cc1sc2c(c1C)c(=O)n(-c1ccccc1)c(=O)n2CC(=O)NCC1CCCO1 (stereo not given) 27.2%
CCCOc1ccc(F)cc1-c1cc(C(=O)Nc2ccc(F)c(Cl)c2)[nH]n1 28%
O=C1c2ccccc2C(=O)N1CCC(c1ccccc1)c1ccco1 (stereo not given) 35.6%
O=C1C=C(c2ccc(Cl)cc2)C(=O)N1Nc1ccccc1 32%
Cc1nc2sc(C(=O)c3ccccc3)c(N)c2c2c1CCCC2 29.8%
COc1cc(SC#N)ccc1N=Cc1c(C)[nH]n(-c2ccc(C)cc2)c1=O 39.7%
Cc1cccc(NC(=O)c2nc(S(=O)(=O)Cc3ccccc3)ncc2Cl)c1 51.3%
COc1ccccc1C(CNC(=O)c1cccc(S(=O)(=O)Nc2ccc(F)cc2)c1)N(C)C (stereo not given) 48.7%
OC(c1ccccc1)(c1ccccc1)C1CCN(CCCOc2ccccc2)CC1 91.6%

inhibition, inactive:
CSCCC(NS(=O)(=O)c1ccccc1F)C(=O)N1CC=C(c2ccccc2)CC1 (stereo not given) 3.15%
CC1CN(S(=O)(=O)c2ccccc2)C(C)CN1S(=O)(=O)c1ccccc1 (stereo not given) -4.76%
COC(=O)c1cc(N2CCNCC2)nc2ccccc12 6.45%
Cc1ccc(S(=O)(=O)N2CCC(C(=O)N[C@@H](C)C(=O)NCc3ccccc3)CC2)cc1 -7.25%
CCCOc1ccc(F)cc1-c1cc(C(=O)Nc2ccc(F)cc2)[nH]n1 -2.62%
CN(C)CCOC1c2ccccc2-c2ccccc21 3.09%
CC(C)CNC(=S)NC(=O)c1ccc(Cl)cc1 -0.83%
NS(=O)(=O)c1ccc(NC(=O)COC(=O)C2(c3ccc(F)cc3)CCCC2)cc1 1.71%
O=C(Nn1cnc2ccccc2c1=O)c1ccc(F)cc1Cl 0.01%
Cc1ccc(C)c(NC2=NCC(=O)N2c2ccc3c(c2)OCCO3)c1 5.91%
CCN(CC)CCOC(=O)c1ccc(NC(=O)CNC(=O)c2ccccc2)cc1 -1.05%
O=C1NC(=O)C(c2ccc(Cl)cc2)N1 (stereo not given) -2.3%
O=C(CNS(=O)(=O)c1ccc(Br)s1)NCc1ccc2c(c1)OCO2 1.5%
O=C(COc1ccc(S(=O)(=O)NCc2ccccc2)cc1)N1CCOCC1 4.93%
COc1ccc(CN2CCCC(C(=O)N3CCCCC3)C2)cc1 (stereo not given) 1.76%
Cc1cc(C)c(S(=O)(=O)c2cc(F)ccc2C)c(=O)[nH]1 1.71%
CC(C)c1cc(C(=O)N(C)C2CCCN(Cc3ccccc3F)C2)n(C)n1 (stereo not given) -12.6%
Cc1ccc(C(=O)OCC(=O)NC(=O)Cc2ccccc2)c(O)c1 3.16%
FC(F)(F)c1cccc(-c2cc3ccccc3nc2N2CCCC2)c1 2.79%
COc1ccc(S(=O)(=O)N2CCN(c3cnccn3)CC2)cc1 5.44%
O=C(C1CCCO1)N1CCN(C(=S)Nc2cccc(Cl)c2)CC1 (stereo not given) 0.97%
Cc1c(CN2CCCC(C(=O)c3cccc(Cl)c3)C2)c(=O)n(-c2ccccc2)n1C (stereo not given) 7.63%
CCOc1ccccc1NC(=S)C(=C([O-])c1ccc2c(c1)OCCO2)[n+]1ccc(CC)cc1 -1.01%
CCOC(=O)N(Cc1ccccc1)C1CC1 2.24%
C=C(C)CNC(=S)Nc1ccc(S(=O)(=O)Nc2cnc3ccccc3n2)cc1 2.87%
CC(C)Cc1cc(C(=O)Nc2cc(Br)ccc2O)no1 -14.2%
CCCN1C(=O)C(NC(C)=O)c2cc(OC)ccc21 (stereo not given) 13.9%
COc1cccc2sc3cc(NCC[C@@H]4CCCN4C)ccc3c(=O)c12 -7.94%
COc1ccccc1OCc1nnc(SCC(N)=O)n1-c1ccccc1 -4.24%
CC(C)c1cc(C(=O)N/N=C/c2ccoc2)c(O)c(C(C)C)c1 5.01%
Cc1cc(-c2nnc(SCC(=O)Nc3ccc(F)cc3)n2N)n[nH]1 8.94%
C=CCOC(=O)C1=C(C)N=C2SCCC(=O)N2C1/C=C/c1ccccc1OC (stereo not given) 1.49%
CCCNC(=O)C[C@@H]1CC[C@@H]2[C@H](COC[C@H](O)CN2C(=O)c2cc(Cl)cc(Cl)c2)O1 2.23%
CCOC(=O)c1cnc(Nc2nc3ccccc3o2)nc1CSC(=S)N1CCCCC1 -1.75%
CN(CCN1CCOCC1)Cc1nc(-c2ccc3c(c2)OCO3)no1 8.12%
CCCCNCCS(=O)(=O)NCc1ccccc1 7.64%
O=C(C[C@H]1C/C=C\C[C@@H](NC(=O)OCC2c3ccccc3-c3ccccc32)C(=O)O[C@@H](c2ccccc2)CNC1=O)N[C@H](CO)Cc1ccccc1 -3.13%
Cc1cccc(-n2c(O)c(C=Nc3ccccc3N)c(=O)[nH]c2=O)c1 4.12%
Cc1cc(Cl)ccc1C(=O)C1CCCN(C(=O)CCN2CCCO2)C1 (stereo not given) 4.93%
Nc1c(C(=O)Nc2ccc3c(c2)OCCO3)nnn1Cc1ccccc1 1.65%
COc1cc(/C=C(/NC(=O)c2ccccc2)C(=O)Nc2cccc(O)c2)c([N+](=O)[O-])cc1OC -11.4%
COc1ccc(N2CC(C(=O)NCCN3C(=O)S/C(=C\c4cccnc4)C3=O)CC2=O)c(OC)c1 (stereo not given) -13.5%
COc1ccc(-c2onc3ccc(C(C)=O)cc23)cc1 -10.7%
COCCn1c(SCC(=O)Nc2ccc(F)cc2F)nc2c(c1=O)SCC2 -3.44%
COc1ccc(C)cc1NC(=O)C(OC(=O)c1cccc(S(=O)(=O)N(C)c2ccccc2)c1)c1ccccc1 (stereo not given) 5.12%
Cc1ccc(S(=O)(=O)N2CCCCC2)cc1NC(=O)CCNC(=O)c1ccccc1Cl -5.04%
CCOC(=O)C1Nc2ccc(C(F)(F)F)cc2C2C=CCC12 (stereo not given) -1.13%
O=C(CSc1ccc(-c2ccccn2)nn1)Nc1ccccc1 5.15%
CCOC(=O)c1cc(-c2ccccc2C)n(Cc2cc(C)no2)n1 4.03%
COc1ccc(NC(=O)C[C@H]2C(=O)N(CCc3ccccc3)C[C@@H]2C)cc1 -7.17%
COc1ccccc1CSc1ncc(-c2ccc([N+](=O)[O-])cc2)[nH]1 -1.68%
Cc1ccc(S(=O)(=O)NC[C@H]2O[C@@H](n3cnc4c(N)ncnc43)[C@H](O)[C@@H]2O)s1 -5.46%
COC(=O)c1ccccc1Sc1c(/C=N/OCc2ccc(Cl)cc2)c(C(F)(F)F)nn1C -7.11%
CCC(C)[C@H](NC(=O)N1CCn2c1nc1ccccc12)C(=O)NCc1ccc(OC)cc1 (stereo not given in full) -15.9%
CC1(C(=O)NS(=O)(=O)c2ccccc2Cl)CCN1C(=O)c1cccc(F)c1 (stereo not given) 3.33%
Cc1cc2c(cc1C)N(Cc1ccccc1)C1=NCCCN12 10.6%
CCCCOc1ccc(C(C)(O)CCN2CCOCC2)cc1 (stereo not given) 3.58%
CCC(=O)OCc1c(C(F)(F)F)nn(C)c1Oc1cccc(C(F)(F)F)c1 9.7%
COC(=O)[C@@]12CCCN1[C@H](c1ccc(-c3ccc(F)cc3)c(OC)c1)[C@H]1C(=O)N(C)C(=O)[C@H]12 0.47%
Cc1ccc(OCCNC(=O)CCNS(=O)(=O)c2ccc(Br)cc2)cc1 -11.5%
Cc1ccc(C(=O)N(CN2CCCC2=O)c2ccc(F)cc2)cc1 6.56%
C=C(C)c1cccc(C(C)(C)NC(=O)N2CCN(c3ncccn3)CC2)c1 6.08%
O=C(NCc1ccc2c(c1)OCO2)C1CCCN(S(=O)(=O)c2cccs2)C1 (stereo not given) -10.7%
Cc1ccc(S(=O)(=O)N(Cc2ccc(Cl)cc2)c2ccccc2C(=O)NCc2cccnc2)cc1 2.37%
CC1CCCN(c2ccc(C(=O)NCCc3ccccc3)cn2)C1 (stereo not given) -4.49%
Cc1coc2c1c(C)cc1oc(=O)c(CC(=O)NCC(=O)N[C@H](C(=O)O)C(C)C)c(C)c12 12.9%
Cc1ccc(OC(=O)c2c(C)nn(-c3ccccc3)c2C)cc1 -5.29%
Cc1cccc(NS(=O)(=O)c2ccc(C)c(C(=O)NCc3cccnc3)c2)c1 -6.05%
COC(=O)c1ccccc1NC(=O)CN(Cc1ccc(Cl)cc1)S(C)(=O)=O 1.99%
CCOC(=O)CSc1nnc(NC(=O)C2CC(=O)N(c3ccc(F)cc3)C2)s1 (stereo not given) 5.76%
CCOC(=O)c1nnn(-c2nonc2-n2cccc2)c1CN1CCC(C(=O)OCC)CC1 0.5%
NC1=NC(=O)S/C1=C\c1ccc(O)cc1 0.37%
